7 compounds from ChEMBL document CHEMBL2218924, “A broad activity screen in support of a chemogenomic map for kinase signalling research and drug discovery” (Biochem J, 2013) can be followed below.

Test [1] has as its target Insulin receptor (Homo sapiens) (UniProt P06213). The conditions noted are these: at 10 µM.
For test [2] the target is unchanged. The conditions noted are these: at 1 µM.
Test [3] shares this target. The settings on record: at 10 µM. This is another data set of the same source.
The target in test [4] is Interleukin-1 receptor-associated kinase 1 (Homo sapiens) (UniProt P51617). The settings on record: at 1 µM.
For test [5] the target is unchanged. The conditions noted are these: at 10 µM.
Test [6] concerns the target T1, Interleukin-1 receptor-associated kinase 4 (Homo sapiens) (UniProt Q9NWZ3).
T1 sequence (whole entry): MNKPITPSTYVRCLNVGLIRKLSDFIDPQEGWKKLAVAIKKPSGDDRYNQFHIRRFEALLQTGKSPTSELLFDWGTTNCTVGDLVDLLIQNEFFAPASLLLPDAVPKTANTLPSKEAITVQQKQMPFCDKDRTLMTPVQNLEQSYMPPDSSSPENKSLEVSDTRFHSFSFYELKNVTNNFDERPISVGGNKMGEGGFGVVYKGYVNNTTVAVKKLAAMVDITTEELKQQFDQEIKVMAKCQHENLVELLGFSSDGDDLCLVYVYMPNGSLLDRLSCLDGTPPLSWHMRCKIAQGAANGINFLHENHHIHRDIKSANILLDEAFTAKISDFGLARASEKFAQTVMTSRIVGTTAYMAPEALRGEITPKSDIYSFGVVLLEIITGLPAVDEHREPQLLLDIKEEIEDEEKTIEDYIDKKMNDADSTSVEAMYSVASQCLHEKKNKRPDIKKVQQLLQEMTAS
The settings on record: at 1 µM.

The target of test [7] is T1, Interleukin-1 receptor-associated kinase 4 (Homo sapiens). The conditions noted are these: at 10 µM.
Test [8] concerns the target Insulin receptor-related protein (Homo sapiens) (UniProt P14616). The conditions noted are these: at 1 µM.
The target is the same in test [9]. The settings on record: at 10 µM.
Test [10] deals with T2, Tyrosine-protein kinase ITK/TSK (Homo sapiens) (UniProt Q08881).
T2 sequence (whole entry): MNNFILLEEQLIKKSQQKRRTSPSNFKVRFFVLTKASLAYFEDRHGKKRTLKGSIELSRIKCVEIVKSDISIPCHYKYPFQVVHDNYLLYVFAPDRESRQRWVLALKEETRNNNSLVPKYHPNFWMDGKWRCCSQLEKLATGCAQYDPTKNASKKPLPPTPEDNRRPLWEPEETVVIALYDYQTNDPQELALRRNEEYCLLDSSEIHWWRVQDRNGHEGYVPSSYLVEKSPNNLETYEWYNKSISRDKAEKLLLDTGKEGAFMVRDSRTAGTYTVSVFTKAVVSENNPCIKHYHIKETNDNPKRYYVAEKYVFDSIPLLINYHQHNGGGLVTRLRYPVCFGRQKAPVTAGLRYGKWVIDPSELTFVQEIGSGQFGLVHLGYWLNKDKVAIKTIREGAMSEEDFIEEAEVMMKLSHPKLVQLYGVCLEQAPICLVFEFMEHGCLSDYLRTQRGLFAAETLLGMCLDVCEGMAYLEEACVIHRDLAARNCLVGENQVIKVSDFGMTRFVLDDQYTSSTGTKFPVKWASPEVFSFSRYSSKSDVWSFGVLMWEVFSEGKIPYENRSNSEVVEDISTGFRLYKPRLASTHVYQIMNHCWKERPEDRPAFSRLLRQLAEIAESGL
The settings on record: at 1 µM.

Test [11] deals with T2, Tyrosine-protein kinase ITK/TSK (Homo sapiens). The settings on record: at 10 µM.
Test [12] addresses Tyrosine-protein kinase JAK2 (Homo sapiens) (UniProt O60674). The conditions noted are these: at 1 µM.
For test [13] the target is unchanged. The settings on record: at 10 µM.
Test [14] deals with T3, Tyrosine-protein kinase JAK3 (Homo sapiens) (UniProt P52333).
T3 sequence (whole entry): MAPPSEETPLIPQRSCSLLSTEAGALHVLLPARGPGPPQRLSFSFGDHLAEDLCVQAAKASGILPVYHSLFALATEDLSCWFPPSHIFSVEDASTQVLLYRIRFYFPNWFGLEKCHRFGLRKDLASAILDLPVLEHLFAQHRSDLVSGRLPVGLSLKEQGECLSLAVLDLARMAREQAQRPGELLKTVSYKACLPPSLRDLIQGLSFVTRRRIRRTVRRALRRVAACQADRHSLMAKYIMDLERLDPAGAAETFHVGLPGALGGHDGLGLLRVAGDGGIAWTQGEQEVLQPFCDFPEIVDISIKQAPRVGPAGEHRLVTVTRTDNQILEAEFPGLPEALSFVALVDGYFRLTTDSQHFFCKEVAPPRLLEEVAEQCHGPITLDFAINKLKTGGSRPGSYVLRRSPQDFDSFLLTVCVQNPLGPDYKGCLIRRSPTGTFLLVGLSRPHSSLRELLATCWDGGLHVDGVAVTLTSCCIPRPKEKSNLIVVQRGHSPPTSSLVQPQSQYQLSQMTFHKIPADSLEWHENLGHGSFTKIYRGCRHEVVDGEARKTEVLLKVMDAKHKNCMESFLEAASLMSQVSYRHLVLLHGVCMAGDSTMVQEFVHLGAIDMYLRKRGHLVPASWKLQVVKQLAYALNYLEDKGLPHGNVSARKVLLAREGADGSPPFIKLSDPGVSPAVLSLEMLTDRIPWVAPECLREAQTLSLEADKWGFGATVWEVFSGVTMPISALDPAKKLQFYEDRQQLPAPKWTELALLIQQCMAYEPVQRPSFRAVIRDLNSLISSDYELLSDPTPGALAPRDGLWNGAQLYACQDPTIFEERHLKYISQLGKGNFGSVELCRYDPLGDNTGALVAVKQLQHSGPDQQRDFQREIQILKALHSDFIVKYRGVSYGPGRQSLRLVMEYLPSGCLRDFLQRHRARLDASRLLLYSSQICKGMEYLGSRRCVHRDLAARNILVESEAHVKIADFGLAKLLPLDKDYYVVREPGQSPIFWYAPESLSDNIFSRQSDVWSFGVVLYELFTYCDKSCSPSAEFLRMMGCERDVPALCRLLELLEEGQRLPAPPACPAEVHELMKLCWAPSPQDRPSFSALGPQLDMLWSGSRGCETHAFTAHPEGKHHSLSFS
The conditions noted are these: at 1 µM.

Test [15] deals with T3, Tyrosine-protein kinase JAK3 (Homo sapiens). The settings on record: at 10 µM.
The target in test [16] is Mitogen-activated protein kinase 8 (Homo sapiens) (UniProt P45983). The settings on record: at 1 µM.
Mitogen-activated protein kinase 8 (Homo sapiens), sequence (P45983 whole entry): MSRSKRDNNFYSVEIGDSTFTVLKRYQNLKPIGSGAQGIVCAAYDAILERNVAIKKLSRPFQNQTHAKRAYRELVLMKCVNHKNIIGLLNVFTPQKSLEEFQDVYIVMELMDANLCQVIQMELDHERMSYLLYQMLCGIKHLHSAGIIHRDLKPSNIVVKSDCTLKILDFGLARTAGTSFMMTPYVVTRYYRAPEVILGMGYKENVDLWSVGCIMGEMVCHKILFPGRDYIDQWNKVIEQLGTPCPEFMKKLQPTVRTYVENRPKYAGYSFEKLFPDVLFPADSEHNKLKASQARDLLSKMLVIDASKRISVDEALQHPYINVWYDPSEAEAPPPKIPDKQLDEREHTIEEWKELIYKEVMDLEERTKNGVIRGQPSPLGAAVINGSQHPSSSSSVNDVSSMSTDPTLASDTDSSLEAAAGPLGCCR
Test [17] has the same target. The settings on record: at 10 µM.
The target of test [18] is Mitogen-activated protein kinase 9 (Homo sapiens) (UniProt P45984). The settings on record: at 1 µM.
For test [19] the target is unchanged. The settings on record: at 10 µM.
In test [20] the target is Mitogen-activated protein kinase 10 (Homo sapiens) (UniProt P53779). The conditions noted are these: at 1 µM.
Mitogen-activated protein kinase 10 (Homo sapiens), sequence (P53779 whole entry): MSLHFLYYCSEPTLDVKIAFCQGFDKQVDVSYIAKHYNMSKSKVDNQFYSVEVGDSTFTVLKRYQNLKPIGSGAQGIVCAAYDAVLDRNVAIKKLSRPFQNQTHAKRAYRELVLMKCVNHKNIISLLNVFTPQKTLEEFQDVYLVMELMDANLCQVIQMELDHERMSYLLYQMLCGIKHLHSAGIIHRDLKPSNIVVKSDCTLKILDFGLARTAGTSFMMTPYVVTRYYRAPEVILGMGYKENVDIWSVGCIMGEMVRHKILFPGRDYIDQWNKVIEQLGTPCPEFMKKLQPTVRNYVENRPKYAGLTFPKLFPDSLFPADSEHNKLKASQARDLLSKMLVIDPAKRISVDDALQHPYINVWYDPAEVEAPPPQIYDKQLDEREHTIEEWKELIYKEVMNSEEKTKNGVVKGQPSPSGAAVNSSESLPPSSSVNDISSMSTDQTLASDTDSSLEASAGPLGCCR

Insulin receptor-related protein (Homo sapiens), sequence (P14616 27-742 limits assumed): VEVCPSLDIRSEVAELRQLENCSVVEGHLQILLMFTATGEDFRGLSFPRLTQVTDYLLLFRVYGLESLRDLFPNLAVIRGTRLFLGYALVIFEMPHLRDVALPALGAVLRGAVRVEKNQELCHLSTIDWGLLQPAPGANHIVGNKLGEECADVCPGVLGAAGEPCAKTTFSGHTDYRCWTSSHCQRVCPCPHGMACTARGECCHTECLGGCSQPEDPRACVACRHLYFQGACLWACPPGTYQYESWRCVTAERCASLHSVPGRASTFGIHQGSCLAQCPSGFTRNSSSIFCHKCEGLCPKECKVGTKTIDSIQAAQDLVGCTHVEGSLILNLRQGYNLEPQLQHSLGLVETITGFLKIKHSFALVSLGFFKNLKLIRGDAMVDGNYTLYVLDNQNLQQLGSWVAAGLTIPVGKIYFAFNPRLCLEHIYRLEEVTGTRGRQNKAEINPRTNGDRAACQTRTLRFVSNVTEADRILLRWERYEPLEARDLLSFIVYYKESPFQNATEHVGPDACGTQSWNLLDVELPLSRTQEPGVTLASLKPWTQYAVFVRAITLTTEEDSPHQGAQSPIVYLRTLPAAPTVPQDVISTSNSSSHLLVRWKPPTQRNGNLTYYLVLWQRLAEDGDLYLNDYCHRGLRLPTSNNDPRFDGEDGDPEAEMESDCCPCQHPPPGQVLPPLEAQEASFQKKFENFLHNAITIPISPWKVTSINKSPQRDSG
Insulin receptor-related protein (Homo sapiens), sequence (P14616 747-1297 limits assumed): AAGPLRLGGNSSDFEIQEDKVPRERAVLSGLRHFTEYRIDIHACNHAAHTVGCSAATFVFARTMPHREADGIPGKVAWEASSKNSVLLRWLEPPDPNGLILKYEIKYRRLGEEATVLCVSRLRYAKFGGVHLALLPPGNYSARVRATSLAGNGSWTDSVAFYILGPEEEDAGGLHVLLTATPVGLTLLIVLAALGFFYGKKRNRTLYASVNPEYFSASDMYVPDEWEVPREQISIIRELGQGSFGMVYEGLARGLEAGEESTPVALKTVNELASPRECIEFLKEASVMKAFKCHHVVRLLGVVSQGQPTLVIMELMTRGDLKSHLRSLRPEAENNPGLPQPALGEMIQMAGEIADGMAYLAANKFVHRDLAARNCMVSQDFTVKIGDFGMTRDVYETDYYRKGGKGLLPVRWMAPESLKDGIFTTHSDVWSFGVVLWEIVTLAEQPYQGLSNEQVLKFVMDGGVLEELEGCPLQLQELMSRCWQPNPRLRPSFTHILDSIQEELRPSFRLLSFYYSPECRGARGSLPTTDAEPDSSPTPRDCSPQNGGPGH
Tyrosine-protein kinase JAK2 (Homo sapiens), sequence (O60674 whole entry): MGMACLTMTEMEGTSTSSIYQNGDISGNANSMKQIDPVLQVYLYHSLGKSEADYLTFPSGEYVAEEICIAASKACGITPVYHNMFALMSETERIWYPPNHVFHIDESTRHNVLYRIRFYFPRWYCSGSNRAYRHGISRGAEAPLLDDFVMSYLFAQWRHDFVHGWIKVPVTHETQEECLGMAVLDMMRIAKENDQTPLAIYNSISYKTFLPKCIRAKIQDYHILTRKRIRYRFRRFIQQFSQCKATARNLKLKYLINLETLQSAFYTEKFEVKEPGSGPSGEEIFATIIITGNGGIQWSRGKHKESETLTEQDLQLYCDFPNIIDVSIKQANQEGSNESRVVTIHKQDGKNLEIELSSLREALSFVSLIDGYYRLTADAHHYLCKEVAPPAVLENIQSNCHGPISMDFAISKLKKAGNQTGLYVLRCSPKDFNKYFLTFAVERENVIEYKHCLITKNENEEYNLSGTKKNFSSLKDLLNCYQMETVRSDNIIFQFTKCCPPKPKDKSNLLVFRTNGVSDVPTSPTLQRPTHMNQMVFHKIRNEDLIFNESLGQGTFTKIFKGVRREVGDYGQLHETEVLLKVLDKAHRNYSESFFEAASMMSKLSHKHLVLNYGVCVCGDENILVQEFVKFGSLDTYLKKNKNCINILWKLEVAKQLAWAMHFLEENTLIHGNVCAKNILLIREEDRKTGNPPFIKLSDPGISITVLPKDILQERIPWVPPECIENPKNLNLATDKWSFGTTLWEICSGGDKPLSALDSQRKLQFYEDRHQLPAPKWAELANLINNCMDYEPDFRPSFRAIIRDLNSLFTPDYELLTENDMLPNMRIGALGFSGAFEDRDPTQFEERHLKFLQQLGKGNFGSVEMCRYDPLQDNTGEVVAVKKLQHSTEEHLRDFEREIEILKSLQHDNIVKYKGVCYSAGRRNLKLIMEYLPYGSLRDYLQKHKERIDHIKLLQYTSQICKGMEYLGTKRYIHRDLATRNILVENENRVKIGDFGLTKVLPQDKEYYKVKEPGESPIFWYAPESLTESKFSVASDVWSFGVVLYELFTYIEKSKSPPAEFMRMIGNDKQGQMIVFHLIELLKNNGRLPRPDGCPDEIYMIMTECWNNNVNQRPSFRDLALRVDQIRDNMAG
Insulin receptor (Homo sapiens), sequence (P06213 28-758 limits assumed): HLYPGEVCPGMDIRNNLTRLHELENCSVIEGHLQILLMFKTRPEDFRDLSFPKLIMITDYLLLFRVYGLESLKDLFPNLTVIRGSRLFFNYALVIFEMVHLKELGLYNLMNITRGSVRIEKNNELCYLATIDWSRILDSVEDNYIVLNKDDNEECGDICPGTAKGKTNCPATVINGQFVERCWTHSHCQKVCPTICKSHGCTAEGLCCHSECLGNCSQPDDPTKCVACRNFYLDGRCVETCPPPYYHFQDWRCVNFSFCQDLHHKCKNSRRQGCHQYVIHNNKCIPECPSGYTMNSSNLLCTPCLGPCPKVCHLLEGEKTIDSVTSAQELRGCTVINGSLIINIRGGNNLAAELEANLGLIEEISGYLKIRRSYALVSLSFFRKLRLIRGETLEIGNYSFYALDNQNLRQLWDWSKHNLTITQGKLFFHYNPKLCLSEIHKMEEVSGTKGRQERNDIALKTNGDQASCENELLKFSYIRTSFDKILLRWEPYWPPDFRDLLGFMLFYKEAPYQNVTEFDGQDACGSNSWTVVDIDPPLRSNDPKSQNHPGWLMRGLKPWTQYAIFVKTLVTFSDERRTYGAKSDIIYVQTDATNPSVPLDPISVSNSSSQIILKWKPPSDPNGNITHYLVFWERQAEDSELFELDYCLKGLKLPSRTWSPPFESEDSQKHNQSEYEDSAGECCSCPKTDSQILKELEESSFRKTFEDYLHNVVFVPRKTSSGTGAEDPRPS
Insulin receptor (Homo sapiens), sequence (P06213 763-1382 limits assumed): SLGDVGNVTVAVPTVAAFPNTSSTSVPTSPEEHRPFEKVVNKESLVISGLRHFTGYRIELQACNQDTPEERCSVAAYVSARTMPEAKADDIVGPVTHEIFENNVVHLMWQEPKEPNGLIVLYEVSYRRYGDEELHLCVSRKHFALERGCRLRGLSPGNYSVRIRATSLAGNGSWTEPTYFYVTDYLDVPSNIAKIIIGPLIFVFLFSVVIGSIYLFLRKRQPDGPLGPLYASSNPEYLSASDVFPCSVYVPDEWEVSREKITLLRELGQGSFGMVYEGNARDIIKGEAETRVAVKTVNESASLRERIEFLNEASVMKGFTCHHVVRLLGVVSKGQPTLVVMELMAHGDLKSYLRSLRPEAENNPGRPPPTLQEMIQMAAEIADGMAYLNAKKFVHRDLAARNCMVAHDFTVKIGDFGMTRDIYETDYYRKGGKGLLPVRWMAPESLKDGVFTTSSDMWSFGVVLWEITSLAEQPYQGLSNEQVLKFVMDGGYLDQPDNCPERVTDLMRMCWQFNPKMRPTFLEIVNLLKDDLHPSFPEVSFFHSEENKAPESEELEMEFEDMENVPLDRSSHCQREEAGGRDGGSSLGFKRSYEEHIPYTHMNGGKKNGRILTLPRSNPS

On to `O=C1Nc2ccccc2/C1=C1/Nc2ccccc2/C1=N\OCCC(O)CO` (stereo not given), for which the residual activity in [1] is 4%; in test [2] it was 10%; in [3], 4%; in test [4], 31%; in test [5], 23%; in test [6], 16%. Also, the residual activity in test [7] turned out to be 0%; in test [8] it was 2%; in test [9] it was 2%; in test [10], 24%; in test [11], 2%; in test [12], 27%. Moreover, the residual activity turned out to be 29% in test [13]; 13% in test [14]; 1% in test [15]; 56% in [16]; 61% in [17]; 43% in test [18]. Besides, the values for the residual activity in test [19] and in test [20] were 30% and 5%, respectively.
With `CN(C)c1ccc(/C=C2\C(=O)Nc3ccccc32)cc1`, the residual activity in test [1] is 65%; in [2], 93%; in [3], 71%; in [4] it was 118%; in test [5], 91%; in test [6], 92%. Moreover, the residual activity in test [7] turned out to be 46%; in test [8], 111%; in test [9], 23%; in [10], 98%; in [11], 65%; in test [12], 115%. Moreover, the residual activity was determined as 83% in [13]; 86% in test [14]; 32% in test [15]; 106% in [16]; 93% in test [17]; 102% in test [18]. For the same compound, the residual activity in test [19] stood at 98%; in test [20], 110%.
For the compound `N#C/C(=C(\N)Sc1ccc(N)cc1)c1ccccc1C(F)(F)F`, the residual activity in test [1] turned out to be 102%; in test [2], 102%; in test [3], 92%; in test [4], 91%; in test [5] it was 112%; in test [6], 83%. The residual activity amounted to 81% in test [7]; 105% in test [8]; 101% in test [9]; 100% in test [10]; 96% in test [11]; 99% in test [12]. The residual activity in test [13] came to 98%; in [14] it was 101%; in [15] it was 101%; in test [16], 95%; in [17], 100%; in [18], 93%. In addition, the residual activity in test [19] was determined as 103%; in test [20], 114%.
Take `COc1ccc(OC)c2c(=S)c3ccccc3[nH]c12`: the residual activity in test [1] is 103%; in test [2], 101%; in test [3], 89%; in [4] it was 101%; in [5], 102%; in test [6] it was 86%. For the same compound, the residual activity in test [7] is 68%; in [8] it was 106%; in test [9], 103%; in test [10], 98%; in [11], 97%; in [12] it was 88%. In addition, the residual activity is 102% in [13]; 97% in [14]; 97% in test [15]; 99% in [16]; 95% in test [17]; 88% in [18]. Also, the residual activity is 106% in [19] and 80% in [20].
For `COc1ccc(CNc2nc(N(CCO)CCO)nc3c2ncn3C(C)C)cc1`, the residual activity in test [1] was found to be 85%; in test [2], 90%; in test [3] it was 77%; in [4], 91%; in test [5], 107%; in [6] it was 71%. For the same compound, the residual activity in [7] stood at 71%; in test [8], 92%; in test [9], 87%; in test [10] it was 94%; in test [11], 85%; in [12] it was 91%. In addition, the residual activity in test [13] is 99%; in test [14] it was 105%; in [15] it was 107%; in test [16], 104%; in [17] it was 87%; in [18] it was 83%. Moreover, the residual activity in [19] was found to be 85%; in test [20], 75%.
For the compound `Cc1ccc(NC2=CC(=O)c3sc(C)nc3C2=O)cc1`, the residual activity in test [1] worked out at 90%; in [2], 102%; in test [3], 96%; in test [4], 105%; in test [5], 110%; in test [6], 85%. In addition, the residual activity in [7] came out at 86%; in test [8], 118%; in test [9], 108%; in test [10] it was 105%; in test [11] it was 101%; in test [12], 97%. In addition, the residual activity in [13] is 104%; in [14], 113%; in [15], 107%; in test [16] it was 112%; in [17], 92%; in test [18] it was 100%. Further, the results for the residual activity in [19] and in test [20] were 106% and 83%, respectively.
For `Nc1cccc(-c2cc3c(Oc4cccc(O)c4)ncnc3[nH]2)c1`, the residual activity in test [1] stood at 46%; in [2], 103%; in [3] it was 78%; in test [4], 69%; in test [5], 20%; in test [6] it was 79%. Further, the residual activity in test [7] amounted to 69%; in [8], 98%; in [9], 58%; in test [10], 68%; in test [11], 49%; in test [12] it was 80%. Besides, the residual activity in test [13] came out at 19%; in test [14], 83%; in test [15], 21%; in [16] it was 102%; in test [17], 89%; in [18], 90%. The figures for the residual activity in [19] and in test [20] were 82% and 94%, respectively.
